A selection: hits, their analogues and other compounds. The true share with any hit is near 4%.
tim23-1 inh: growth inhibitors of tim23-1 mutant yeast | inhibition, % at 20 µM | S. cerevisiae tim23-1 growth, BacTiter-Glo luminescence, 24 h | AID 463212 | hit rate 1.3% among 330,000;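 active = growth inhibition of the mutant yeast at or above 50%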;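 also: temperature-sensitive mutant grown at 25 °C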
tim10-1 inh: inhibits growth of tim10-1 mutant yeast. hit rate 2.2% among 330,000. inhibition, % at 20 µM. AID 463190. S. cerevisiae tim10-1 ts strain growth, BacTiter-Glo, 24 h;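 active = inhibition of at least 40%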;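 also: mutant grown at 25 °C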
NALP1 inh: blocks the NALP1 inflammasome reconstituted in yeast. S. cerevisiae NALP1/ASC/caspase-1 growth, X-gal OD620, 72 h. hit rate 0.61% among 280,000. AID 2071. inhibition, % at 10 µM; in the data active = inhibition mostly above about 24%, no sharp cut-off; inactive = mostly below about 32%
NLRP3 yeast inh: inhibitors of NALP3 inflammasome in yeast; Yeast reconstituted NLRP3/ASC/caspase-1, beta-gal luminescence, 24 h; inhibition, % at 10 µM; hit rate 0.39% among 330,000;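 active = inhibition of 50% or more; inactive = inhibition below 50%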
TIM10 inh: TIM10 yeast growth inhibition. S. cerevisiae TIM10 strain growth, BacTiter-Glo luminescence, 24 h. inhibition, % at 10 µM. hit rate 1.4% among 330,000;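 active = inhibition of 40% or more at the single tested concentration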;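 also: wild-type TIM10 isogenic control strain grown at permissive 25 °C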
tim10-1 confirm: tim10-1 yeast growth inhibition, confirmed; shares compounds with tim10-1 inh; S. cerevisiae tim10-1 ts strain growth, BacTiter-Glo, 24 h; inhibition, % at 20 µM; hit rate 56% among 7,400; AID 463213;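 active = inhibition of yeast growth at or above a set limit in either of two repeat tests at 20 µM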;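 also: tim10-1 mutant grown at permissive 25 °C to find synthetic lethal compounds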
Numbers stand for hits; – = inactive; · = no result given.

SMILES	tim23-1 inh	tim10-1 inh	NALP1 inh	NLRP3 yeast inh	TIM10 inh	tim10-1 confirm
S=C(NCc1ccc(Cl)cc1Cl)NC1CCCCC1	–	41.9	–	–	–	–
S=C1NC(c2cccs2)=CC(c2ccc(Br)cc2)N1 (centres undefined)	–	41	–	–	–	33
Cc1cc(C)c(NC(=O)c2cccc3c2C(=O)N(C2CCCCC2)C3)c(C)c1	–	49	–	–	–	–
O=C1CSC(c2cccc([N+](=O)[O-])c2)N1c1ccccc1F (centres undefined)	–	–	–	–	–	·
CN(C)CCCN(C(=O)c1ccc(S(=O)(=O)N2CCc3ccccc3C2)cc1)c1nc2c(F)cccc2s1	–	–	–	–	–	·
O=C(Nc1ccc2c(c1)OCO2)c1ccc(Br)o1	–	–	–	–	–	·
COc1ccc(N(CC(=O)Nc2ccc(Cc3ccncc3)cc2)S(=O)(=O)c2ccccc2)cc1	–	–	–	–	–	·
O=C(N/N=C/c1ccc([N+](=O)[O-])o1)c1cc(-c2ccc(-c3ccccc3)cc2)nc2ccccc12	–	55.7	–	–	–	41.5
COc1ccc(NC(=O)c2ccco2)cc1NC(=O)c1ccccc1[N+](=O)[O-]	–	–	–	–	–	·
O=C1CC(=C2c3ccccc3-c3ccccc32)C(=O)N1CCN1CCN(c2cccc(Cl)c2)CC1	–	40.8	·	–	–	–
COc1ccc2nc(NC(=O)c3ccccc3C(=O)O)sc2c1	–	–	–	–	–	·
O=C(Nc1ccccc1Cl)c1ccccc1	–	–	–	–	–	·
CCOC(=O)NC1(NC2CCCCC2)Oc2ccccc2O1	–	40	–	–	–	–
COc1ccc(C(=O)CSc2nc(-c3ccccn3)nc(C)c2Cl)cc1	–	–	·	–	–	·
C[C@@H](NC(=O)[C@@H]1Cc2ccccc2CN1C(=O)OC(C)(C)C)C(=O)NC1CCCCC1	–	–	–	–	–	·
CCOC(=O)C(=CNc1cc(C)nn1-c1ccc(Cl)cc1)C(=O)OCC	–	–	–	–	–	·
O=S(=O)(C/C(=C/CO)S(=O)(=O)c1ccccc1)c1ccccc1	–	44	–	–	–	–
Cc1cc(O)c2c(c1)C(=O)c1cc(O)cc(O)c1C2=O	–	45.4	·	–	–	–
COc1cc(/C=C2\CC/C(=C\c3ccc(OCCO)c(OC)c3)C2=O)ccc1OCCO	–	49	–	–	–	40
C/C(=N\N(C)C)C1=C(O)c2ccccc2C1=O	–	–	–	–	–	·
CCSc1nnc2ccc(-c3ccc(C)cc3)nn12	–	45.4	–	–	–	–
CCCCCCC(=O)N(O)C1CC(=O)N(c2ccc(C)cc2)C1=O (centres undefined)	–	70.9	–	–	–	44.4
COc1ccc(C(=O)Nc2nnc(SCC(=O)NC3CC3)s2)cc1	–	–	–	–	–	·
O=c1cc(-c2ccccc2)[nH]n1-c1ccc([N+](=O)[O-])cc1	–	43	–	–	–	–
C#CCOCCOCCOCCNc1nc(N2CCN(C(=O)CCCCCCCCCCNC(=O)[C@H](CCCCN)n3cc(CCCC(=O)O)nn3)CC2)nc(N2CCN(C(=O)CCCCCCCCCCNC(=O)[C@H](CCCCN)n3cc(CCCC(=O)O)nn3)CC2)n1	–	–	·	–	–	·
SMILES	tim23-1 inh	tim10-1 inh	NALP1 inh	NLRP3 yeast inh	TIM10 inh	tim10-1 confirm
CCCCC(CCC(=O)O)(C(=O)OCC)c1csc(Nc2ccccc2)n1 (centres undefined)	–	42.1	–	–	–	–
CCOC(=O)/C(=N/Nc1ccccc1)c1csc(Nc2ccccc2)n1	–	48.1	–	–	–	–
O=C(NC(=S)NNC(=O)c1ccccc1[N+](=O)[O-])c1ccc(Br)cc1	–	41	–	–	–	44
O=C(c1cc2ccccc2o1)N1CCN(S(=O)(=O)c2ccccc2)CC1	–	43	·	–	–	–
Cc1ccc(NC(=O)C2C3C=CC4(O3)C2C(=O)N(CCCN2CCCCC2)C4C(=O)NC2CCCCC2)cc1C (centres undefined)	–	–	–	–	–	·
N/C(=N\OC(=O)c1ccc(F)cc1)c1ccc(Br)cc1	–	57	–	–	–	46
COc1ccc(Nc2nnc(SCC3CCCO3)s2)cc1 (centres undefined)	–	46	–	–	–	–
O=S(=O)(Cc1ccccc1)N1CCNCC1	–	–	–	–	–	·
O=C(NNC(=S)NC1CCCCC1)c1sc2ccccc2c1Cl	–	50	–	–	–	–
CCC1CCCCN1c1cc(C)nc2cc(-c3cccc(C)c3)nn12 (centres undefined)	–	41.9	–	–	–	–
CCOc1ccc2cc(C#N)c(SCC(=O)N3CCOCC3)nc2c1	–	43	–	–	–	–
Nc1nc(N)c(C=Nc2ccc(Br)cc2)c(Nc2ccc(Br)cc2)n1	–	56.8	–	–	–	32.0
Cc1ccc(S(=O)(=O)Nc2ncccn2)cc1	–	–	–	–	–	·
O=C(Nc1cccc2cccnc12)c1ccc2c(c1)OCCO2	–	41	–	–	–	–
Cc1cccc(NC(=O)CCCCCN2C(=O)[C@@H]3Cc4ccccc4CN3C2=O)c1	–	–	–	–	–	·
Cc1ccc2cccc(OCCCOc3ccccc3F)c2n1	–	43	–	–	–	–
CC(=O)Nc1ccc(SCC(=O)N2CCN(S(=O)(=O)c3ccccc3)CC2)cc1	–	–	–	–	–	·
O=C(Nc1ccc(Cl)cn1)c1ccccc1[N+](=O)[O-]	–	–	–	–	–	·
O=C(Nc1ccc(F)cc1F)c1cccc(S(=O)(=O)N2CCCCC2)c1	–	46.4	·	–	–	–
Cc1ccc(OCc2cc(C(=O)N3CCC(Oc4cccnc4)CC3)no2)cc1C	–	–	–	–	–	·
COc1ccc(C(C(=O)NCC2CCCO2)N(Cc2ccccc2)C(=O)CNC(=O)c2ccco2)cc1OC (centres undefined)	–	–	–	–	–	·
O=C(N/C(=C/c1cn(-c2ccccc2)nc1-c1ccccc1)C(=O)N1CCOCC1)c1ccc(Cl)cc1Cl	–	–	–	–	–	·
CCOC(=O)c1sc(NC(=O)c2cccc(S(=O)(=O)N(CC)CC)c2)cc1C	–	–	–	–	–	·
CC(C)(C)c1ccc(C(CC(=O)O)NC(=O)Cc2ccccc2)cc1 (centres undefined)	–	–	–	–	–	·
COc1ccc(C2(C)NC(=O)N(CC(=O)Nc3ccc(Br)cc3F)C2=O)cc1OC (centres undefined)	–	–	–	–	–	·
SMILES	tim23-1 inh	tim10-1 inh	NALP1 inh	NLRP3 yeast inh	TIM10 inh	tim10-1 confirm
CCOC(=O)C1CCN(C(=O)CN(Cc2ccc(Cl)cc2)S(C)(=O)=O)CC1	–	97	·	–	–	–
CCN(CC1COc2ccccc2O1)C(=S)Nc1ccccc1 (centres undefined)	–	44	–	–	–	15
CCOC(=O)c1ccc(N2C(=O)CC(N3CCC(Nc4ccc(F)cc4)CC3)C2=O)cc1 (centres undefined)	–	57	–	–	–	50
Cc1ccc(SCc2[nH]nc3c2C(c2ccc(C)o2)C(C#N)=C(N)O3)cc1 (centres undefined)	–	42	–	–	–	38
Cc1ccc(-n2nnnc2CNC(=O)c2ccc([N+](=O)[O-])o2)cc1C	–	43	·	–	–	31
CC(=O)Nc1nccc(-c2cc(-c3ccccc3)no2)n1	–	–	–	–	–	·
Cc1ccnc(NC(=O)COC(=O)C2COc3ccccc3O2)n1 (centres undefined)	–	64	–	–	–	–
O=S(=O)(Nc1cc(Sc2ncn[nH]2)c(O)c2ccccc12)c1ccccc1	–	50.5	–	–	–	–

Screens as filed in PubChem BioAssay.
